Assay results reported in PubChem BioAssay (Tox21).
Unmarked numbers belong to inactive results. Inconclusive results are not listed. Where a call stands in place of a potency, no number is given. The source made the active and inactive calls. The call rests on the fitted dose curve; in most records, active means well fitted curve in the direction sought with a large enough effect in the repeat runs; inconclusive means weak or mixed curves; inactive means no such curve, though single readings can be large; an effect the other way counts as inactive or inconclusive.

Experiments:
[1] = qHTS RealTime-Glo MT Cell Viability Assay in HEK293 cells - 40 hour (AID 1224874); conditions: RealTime-Glo luminescence; max response: active compounds read low; further: nearly all actives have a fitted effect of over 50% in size; further: potency means the concentration at half of the fitted maximal effect
Procedure, shortened: (§1)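 Luminescence readout at each listed time point; HEK293, 600 cells/well, RealTime-Glo MT reagent added with cells; compounds pinned (23 nL in DMSO) after 5 h at 37 C; continuous culture at 37 C.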

[2] = A CellTox Green Cytotoxicity Assay to monitor cytotoxicity in HepG2 cells - 40 hour (AID 1224879); further: nearly all actives have a fitted effect of over 40% in size; further: potency means the concentration at half of the fitted maximal effect
Procedure, shortened: (§2)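 HepG2, 600 cells/well premixed w/ CellTox Green; 5 h settle, 37 C/5% CO2; pintool cpd add (DMSO); 37 C, 40 h; fluorescence read at 0, 8, 16, 24, 32, 40 h.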

[3] = qHTS RealTime-Glo MT Cell Viability Assay in HEK293 cells - 0 hour (AID 1224880); further: nearly all actives have a fitted effect of over 45% in size; further: potency means the concentration at half of the fitted maximal effect; on activity change, negative = cytotoxicity: top concentration of the series differs between compounds
Procedure, shortened: as §1

[4] = A CellTox Green Cytotoxicity Assay to monitor cytotoxicity in HEK293 cells - 32 hour (AID 1224881); further: nearly all actives have a fitted effect of over 40% in size; further: potency means the concentration at half of the fitted maximal effect
Procedure, shortened: (§3)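 Read-out: fluorescence of a cell-impermeant cyanine dye staining DNA of dead cells, proportional to cytotoxicity. HEK293, 600 cells/well with reagent, compound (23 nL DMSO) added after 5 h; reads at 0, 8, 16, 24, 32, 40 h.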

[5] = A CellTox Green Cytotoxicity Assay to monitor cytotoxicity in HepG2 cells - 0 hour (AID 1224882); further: nearly all actives have a fitted effect of over 35% in size
Procedure, shortened: as §2

[6] = A CellTox Green Cytotoxicity Assay to monitor cytotoxicity in HepG2 cells - 32 hour (AID 1224883); further: nearly all actives have a fitted effect of over 50% in size; further: potency means the concentration at half of the fitted maximal effect
Procedure, shortened: as §2

[7] = qHTS RealTime-Glo MT Cell Viability Assay in HepG2 cells - 32 hour (AID 1224877); further: nearly all actives have a fitted effect of over 55% in size; further: potency means the concentration at half of the fitted maximal effect
Procedure, shortened: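 Cell number in HepG2 cultures estimated from NanoLuc luminescence generated by metabolic reduction of a prosubstrate by living cells. The homogeneous, nonlytic format allowed repeated reads at 0, 8, 16, 24, 32 and 40 h of compound exposure.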

[8] = A CellTox Green Cytotoxicity Assay to monitor cytotoxicity in HepG2 cells - 24 hour (AID 1224878); further: nearly all actives have a fitted effect of over 45% in size; further: potency means the concentration at half of the fitted maximal effect
Procedure, shortened: as §2

[9] = A CellTox Green Cytotoxicity Assay to monitor cytotoxicity in HEK293 cells - 24 hour (AID 1224875); further: nearly all actives have a fitted effect of over 45% in size; further: potency means the concentration at half of the fitted maximal effect; on activity change: series mostly up to about 77 µM
Procedure, shortened: as §3

[10] = A CellTox Green Cytotoxicity Assay to monitor cytotoxicity in HepG2 cells - 16 hour (AID 1224876); further: nearly all actives have a fitted effect of over 45% in size; further: potency means the concentration at half of the fitted maximal effect
Procedure, shortened: as §2

With `Cc1occc1SSc1ccoc1C` the max response [1] was -28.3%, the Potency [2] was 54.9 µM (active) and the Potency [3] was “inactive”. The Potency [4] was 54.9 µM (active), the Potency [5] was “inactive” and the Potency [6] was 54.9 µM (active).

With `CC1=C(/C=C/C(C)=C/C=C/C(C)=C\C=O)C(C)(C)CCC1` the Potency [1] was 46.4 µM (active), the Potency [7] was “inactive” and the Potency [3] was “inactive”. For the same molecule, the Potency [5] was “inactive” and the Potency [6] was “inactive”.

For `CCOC(=O)[C@@](C)(N)Cc1ccc(O)c(O)c1`, the max response [1] was 0.793%, the Potency [7] was “inactive” and the Potency [3] was “inactive”. The Potency [4] was “inactive”.

With `CC(=O)OC(OC(C)=O)c1ccc([N+](=O)[O-])o1` the Potency [1] was 44.4 µM (active), the Potency [3] was “inactive” and the Potency [5] was “inactive”. The Potency [6] was 55.9 µM (active).

For `CCOC(=O)CN`, the max response [1] was -0.943%, the Potency [7] was “inactive” and the Potency [8] was “inactive”. The Potency [2] was “inactive”, the Potency [3] was “inactive” and the Potency [4] was “inactive”. The Potency [5] was “inactive” and the Potency [6] was “inactive”.

For `CCOC(OCC)C(=O)c1ccccc1`, the max response [1] was 0.351%, the Potency [7] was “inactive” and the Potency [8] was “inactive”. The Potency [2] was “inactive”, the Potency [3] was “inactive” and the Potency [5] was “inactive”. For the same molecule, the Potency [6] was “inactive”.

In the case of `CO[C@H]1C=CO[C@@]2(C)Oc3c(C)c(O)c4c(O)c(cc(O)c4c3C2=O)NC(=O)/C(C)=C\C=C/[C@H](C)[C@H](O)[C@@H](C)[C@@H](O)[C@@H](C)[C@H](OC(C)=O)[C@@H]1C`, the max response [1] is reported as -22.2%, the Potency [7] is reported as “inactive” and the Potency [8] is reported as “inactive”. The Potency [2] was “inactive”, the Potency [3] was 17.5 µM (active) and the Potency [4] was “inactive”. For the same molecule, the Potency [5] was “inactive” and the Potency [6] was “inactive”.

With `O=C(Oc1ccccc1)c1cccc(C(=O)Oc2ccccc2)c1` the max response [1] was 5.48%, the Potency [7] was “inactive” and the Potency [3] was “inactive”. The Potency [5] was “inactive”.

In the case of `O=C(O)c1cccc(Cl)n1`, the max response [1] is reported as 7.12%, the Potency [7] is reported as “inactive” and the Potency [8] is reported as “inactive”. The Potency [3] was “inactive”, the Potency [5] was “inactive” and the Potency [6] was “inactive”.

For `NC1(c2ccc(-c3nc4ccn5c(=O)[nH]nc5c4cc3-c3ccccc3)cc2)CCC1`, the Potency [1] was 1.07 µM (active), the Potency [2] was 26.8 µM (active) and the Potency [3] was “inactive”. For the same molecule, the Potency [5] was “inactive” and the Potency [6] was 26.8 µM (active).

In the case of `O=C1Nc2ccc(Cl)cc2[C@@](C#CC2CC2)(C(F)(F)F)O1`, the Potency [1] is reported as 23.9 µM (active), the Potency [3] is reported as “inactive” and the Potency [5] is reported as “inactive”.

In the case of `CCC(C)c1cc([N+](=O)[O-])cc([N+](=O)[O-])c1OC(=O)OC(C)C` (configuration not stated), the Potency [9] is reported as “inactive”, the Potency [10] is reported as “inactive” and the Potency [3] is reported as “inactive”. The Potency [4] was “inactive” and the Potency [5] was “inactive”.

For `Cc1ccc(N)cc1O`, the Potency [7] was “inactive”, the Potency [3] was “inactive” and the Potency [5] was “inactive”.

In the case of `C1CC(COCC2CO2)CCC1COCC1CO1` (configuration not stated), the Potency [9] is reported as “inactive”, the Potency [10] is reported as “inactive” and the Potency [2] is reported as “inactive”. For the same molecule, the Potency [3] was “inactive”, the Potency [4] was “inactive” and the Potency [6] was “inactive”.

With `COc1ccc(-n2nc(CCC(=O)N(C)O)cc2-c2ccc(Cl)cc2)cc1` the Potency [7] was “inactive”, the Potency [3] was “inactive” and the Potency [4] was “inactive”. The Potency [5] was “inactive”.

In the case of `Nc1cc(Cl)c([N+](=O)[O-])cc1O`, the Potency [9] is reported as “inactive”, the Potency [10] is reported as “inactive” and the Potency [8] is reported as “inactive”. For the same molecule, the Potency [2] was “inactive”, the Potency [3] was “inactive” and the Potency [4] was “inactive”. For the same molecule, the Potency [5] was “inactive” and the Potency [6] was “inactive”.

With `CC(CN(C)C)CN1c2ccccc2CCc2ccccc21` (configuration not stated) the Potency [9] was “inactive”, the Potency [7] was “inactive” and the Potency [2] was 23.9 µM (active). The Potency [3] was “inactive”, the Potency [4] was “inactive” and the Potency [5] was “inactive”. The Potency [6] was 23.9 µM (active).

For `C/C=C/c1ccc(OC)c(OC)c1`, the Potency [9] was “inactive”, the Potency [10] was “inactive” and the Potency [7] was “inactive”. For the same molecule, the Potency [8] was “inactive”, the Potency [2] was “inactive” and the Potency [3] was “inactive”. The Potency [5] was “inactive” and the Potency [6] was “inactive”.

With `CC(C)OC(=O)c1cc(C(=O)OC(C)C)cc([N+](=O)[O-])c1` the Potency [10] was “inactive”, the Potency [7] was “inactive” and the Potency [2] was “inactive”. The Potency [3] was “inactive”.

For `CC(C)c1cccc(C(C)C)c1N1C(=O)c2ccc(O)cc2C1=O`, the Potency [10] was 24.5 µM (active), the Potency [7] was 43.6 µM (active) and the Potency [8] was 24.5 µM (active). For the same molecule, the Potency [2] was 24.5 µM (active), the Potency [3] was “inactive” and the Potency [5] was “inactive”. The Potency [6] was 24.5 µM (active).

For `CN(Cc1cc(Br)cc(Br)c1N)C1CCCCC1`, the Potency [10] was 19 µM (active), the Potency [8] was 21.3 µM (active) and the Potency [3] was “inactive”. The Potency [5] was “inactive” and the Potency [6] was 12 µM (active).

In the case of `COc1cc(C(C)C)c2c(c1)S(=O)(=O)N(COc1cc(=O)n3cccc(OCCN4CCCCC4)c3n1)C2=O`, the cytotoxicity increase [10] is reported as 19.8% [at 15.8 µM], the activity change, negative = cytotoxic [7] is reported as -2.94% [at 15.8 µM] and the activity change, negative = cytotoxicity [3] is reported as -4.74% [at 15.8 µM]. For the same molecule, the cytotoxicity increase [4] was 5.59% [at 15.8 µM] and the cytotoxicity [5] was 2.15% [at 15.8 µM].

With `CC(=O)Oc1ccc(C2(c3ccc(OC(C)=O)cc3)Oc3ccccc3NC2=O)cc1` the Potency [9] was “inactive”, the Potency [10] was “inactive” and the Potency [3] was “inactive”. The Potency [4] was “inactive” and the Potency [5] was “inactive”.

In the case of `CC(C)(C)CC(C)(C)c1ccccc1O`, the Potency [9] is reported as 39.1 µM (active), the Potency [10] is reported as 24.7 µM (active) and the Potency [7] is reported as “inactive”. The Potency [8] was 27.7 µM (active), the Potency [2] was 34.9 µM (active) and the Potency [3] was “inactive”. For the same molecule, the Potency [5] was “inactive” and the Potency [6] was 27.7 µM (active).

For `Cc1c(C)n(Cc2ccccc2)c2ccc(C(=O)OCCN(C)C)cc12`, the Potency [10] was 23.9 µM (active), the Potency [7] was 23.9 µM (active) and the Potency [8] was 23.9 µM (active). For the same molecule, the Potency [2] was 23.9 µM (active), the Potency [3] was “inactive” and the Potency [5] was “inactive”. For the same molecule, the Potency [6] was 23.9 µM (active).
